Out of some 310,000 compounds screened, about 14,000 (4.5%) showed an effect of 50% or more. Effects have a minus sign here. The entries come from a sample that favours strong results as a whole.
What follows are compounds tested against human ether-à-go-go-related gene (hERG) potassium channel (human, UniProt Q12809) (assay: primary screen, population patch clamp on CHO cells stably expressing hERG; higher = less effect of the substance).
Protocol: Briefly, Chinese hamster ovary (CHO) cells stably expressing the hERG channel were dislodged from tissue culture flasks and dispensed into PPC plates. […] During the recording, background leak currents were estimated by a 100 ms step to -80 mV from an initial holding potential of -70 mV and subtracted from the subsequent current measurement. The campaign was conducted in two phases using slight differences in recording protocol. In the first phase, the initial voltage pulse used a 100 ms step to -30 mV from a holding potential of -70 mV, a 2 s conditioning step to +25 mV, and a 2 s test step to -30 mV. During the second phase of the screen, the potential during the conditioning step was raised to +45 mV. In both phases of the campaign, a secondary voltage pulse was applied using the same parameters as the second phase initial pulse. The initial and secondary pulses were applied in the absence of compound, and upon application of 1 μM and 10 μM test concentrations. […]
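Further: peak tail current of the secondary pulse compared with the same well before compound.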

Chain of human ether-à-go-go-related gene (hERG) potassium channel (Q12809 whole entry, looked up): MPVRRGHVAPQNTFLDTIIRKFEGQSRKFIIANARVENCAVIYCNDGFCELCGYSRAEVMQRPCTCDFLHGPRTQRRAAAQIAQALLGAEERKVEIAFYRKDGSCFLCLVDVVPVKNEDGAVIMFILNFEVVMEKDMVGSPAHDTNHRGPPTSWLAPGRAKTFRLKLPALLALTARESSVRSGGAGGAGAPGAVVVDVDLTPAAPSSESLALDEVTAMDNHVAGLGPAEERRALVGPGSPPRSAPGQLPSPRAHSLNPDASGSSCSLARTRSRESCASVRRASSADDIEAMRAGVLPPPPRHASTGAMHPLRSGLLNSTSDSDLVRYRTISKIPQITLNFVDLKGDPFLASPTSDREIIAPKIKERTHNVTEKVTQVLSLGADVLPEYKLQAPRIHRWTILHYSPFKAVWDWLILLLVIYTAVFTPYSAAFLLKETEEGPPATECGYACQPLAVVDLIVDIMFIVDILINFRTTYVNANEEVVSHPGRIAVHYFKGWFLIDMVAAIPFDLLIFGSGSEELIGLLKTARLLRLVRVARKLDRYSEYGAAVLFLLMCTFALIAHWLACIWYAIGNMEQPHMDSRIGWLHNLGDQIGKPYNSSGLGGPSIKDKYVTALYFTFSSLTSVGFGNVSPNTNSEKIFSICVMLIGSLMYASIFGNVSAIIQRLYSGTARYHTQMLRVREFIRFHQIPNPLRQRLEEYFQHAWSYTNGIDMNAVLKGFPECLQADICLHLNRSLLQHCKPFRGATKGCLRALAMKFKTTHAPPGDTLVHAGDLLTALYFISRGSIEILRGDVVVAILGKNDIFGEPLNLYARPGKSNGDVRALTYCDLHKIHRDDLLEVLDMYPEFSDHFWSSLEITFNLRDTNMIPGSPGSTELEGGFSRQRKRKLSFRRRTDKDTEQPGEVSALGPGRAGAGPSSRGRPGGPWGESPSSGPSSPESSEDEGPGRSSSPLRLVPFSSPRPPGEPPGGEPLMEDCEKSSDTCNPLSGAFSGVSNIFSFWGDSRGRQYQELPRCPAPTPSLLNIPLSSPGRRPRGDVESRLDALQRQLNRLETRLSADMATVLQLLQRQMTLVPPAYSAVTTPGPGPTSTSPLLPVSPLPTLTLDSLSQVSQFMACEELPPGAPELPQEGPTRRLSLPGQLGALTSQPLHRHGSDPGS

Compound | hERG current change (%, negative = inhibition) at 10uM
CCOC(=O)c1ccc(NC(=S)N(CCN2CCCCCC2)Cc2ccco2)cc1 | -78.3%
COc1cc(C(=O)ON=C2C(C)=CC(=O)C=C2C)cc(OC)c1OC | -11.9%
CC1(C)Cc2c(C#N)c(NCCN3CCOCC3)nc(-c3ccco3)c2CO1 | -6.23%
O=C(COc1coc(CN2CCN(c3ccccc3)CC2)cc1=O)NC1CCCCC1 | -46.1%
CCOC(=O)C1(CCOC)CCN(Cc2nc(-c3cccs3)oc2C)CC1 | -30.8%
Cc1ccc(S(=O)(=O)Nc2ccc(-c3ccc4nncn4n3)cc2)cc1 | -9.23%
Cc1ccc2cc(CCNS(=O)(=O)c3ccc(F)cc3)c(=O)[nH]c2c1C | 10.9%
Cc1cccc(CCNC(=O)CN(C)S(=O)(=O)c2cnc[nH]2)c1 | 4.07%
CC1=NNC(=O)/C1=C\c1cn(-c2ccccc2)nc1-c1ccc(Cl)cc1 | 3.69%
CNCc1cc2ccc(C)cc2[nH]c1=O | -33.1%
c1cnc2ccc(C(c3nnnn3C3CCCCC3)N3CCN(C4CCCCC4)CC3)cc2c1 (stereo not drawn) | -78.8%
COc1ccc(-c2cc3nc(C)c(CCC(=O)NCc4ccco4)c(C)n3n2)c(OC)c1 | -12.9%
O=C(O)C1CCCCC1C(=O)Nc1nc(-c2ccc(Cl)s2)cs1 (stereo not drawn) | 13.7%
Cc1cccn2c(CN[C@@H]3CCCC[C@H]3c3ccccc3)c(C(=O)N3CCOCC3)nc12 | -12.9%
CC1=NCCc2c1[nH]c1ccccc21 | -22.7%
O=c1c2ccccc2nc(SCc2nnc(-c3ccccc3Br)o2)n1-c1ccccc1 | -1.38%
COc1cccc(OC)c1C(=O)Nc1ccccc1N1CCCC1 | -74.6%
COc1ccc(CCN2CCCC(CN(C)C(=O)c3ccoc3)C2)cc1 (stereo not drawn) | -72.9%
CCN(CC)S(=O)(=O)c1ccc(N2CCOCC2)c(NC(=O)c2cccc3c(=O)c(C)c(-c4ccccc4)oc23)c1 | -55%
O=C(CN1N=C(c2ccccc2)CCC1=O)NCCN1CCc2ccccc2C1 | -15.7%
COc1ccc(CN2CCN(C3CCSCC3)CC2CCO)c(C)c1C (stereo not drawn) | -51.1%
Cc1ccc(N2CC(C(=O)Nc3ccc(S(=O)(=O)N4CCCC4)cc3)CC2=O)cc1C (stereo not drawn) | 6.52%
CCCCN(C)CCC(=O)Nc1ccc(OC)cc1OC | 5.11%
CCOC(=O)C1CCN(c2c(NCc3ccc(C(=O)NCCOC)cc3)c(=O)c2=O)CC1 | -7.38%
Cc1cccc(OCC(=O)N2CCN(C(=O)c3ccc([N+](=O)[O-])cc3)CC2)c1 | -68.8%
CC(=C/c1ccccc1)/C=N/NC(=O)c1ccccn1 | -30.3%
Cl.N=c1n(Cc2ccc(Cl)cc2)c2ccccc2n1CC(O)c1ccco1 (stereo not drawn) | -64.1%
